Test results reported in the supplement of paper PMC10849652.
The full data set covers some 8,800 targets. This sample favours those with a hit. About 0.5% of all pairs of compound and target were hits.

compound: CC1=C(C2=C(C=C1)C(=O)C3=CC=CC=C3N2CCCN)C; experiment: log2 fold change, soluble protein after heating vs DMSO (PISA); higher = thermal stabilisation; K562 lysate, 10 uM; active = over 0.2 and 3.5 SD of the protein, either way, in both replicates (recomputed)
In short: (§1)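 Log-two fold change in thermal stability relative to solvent controls is reported from duplicates. For each sample, crude K562 extract from dounce-homogenised pellets in PBS pH 7.4 with 1 mM MgCl2, at 1 mg/mL protein, was treated with 10 μM compound for 30 min. Aliquots heated for 3 min across 48°C-58°C were pooled, brought to 0.5% NP-40 at 4°C and cleared at 21,000xg for 90 min. The supernatant was quantified by TMTpro 16plex LC-MS/MS with channel sums equalised.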

Chain of UniProt O14810 (O14810 whole entry, looked up): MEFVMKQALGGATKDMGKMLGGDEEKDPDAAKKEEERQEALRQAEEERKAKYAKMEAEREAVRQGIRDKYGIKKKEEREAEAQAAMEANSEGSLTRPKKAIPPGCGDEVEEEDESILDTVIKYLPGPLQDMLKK
Chain of UniProt Q9NYP3 (Q9NYP3 whole entry, looked up): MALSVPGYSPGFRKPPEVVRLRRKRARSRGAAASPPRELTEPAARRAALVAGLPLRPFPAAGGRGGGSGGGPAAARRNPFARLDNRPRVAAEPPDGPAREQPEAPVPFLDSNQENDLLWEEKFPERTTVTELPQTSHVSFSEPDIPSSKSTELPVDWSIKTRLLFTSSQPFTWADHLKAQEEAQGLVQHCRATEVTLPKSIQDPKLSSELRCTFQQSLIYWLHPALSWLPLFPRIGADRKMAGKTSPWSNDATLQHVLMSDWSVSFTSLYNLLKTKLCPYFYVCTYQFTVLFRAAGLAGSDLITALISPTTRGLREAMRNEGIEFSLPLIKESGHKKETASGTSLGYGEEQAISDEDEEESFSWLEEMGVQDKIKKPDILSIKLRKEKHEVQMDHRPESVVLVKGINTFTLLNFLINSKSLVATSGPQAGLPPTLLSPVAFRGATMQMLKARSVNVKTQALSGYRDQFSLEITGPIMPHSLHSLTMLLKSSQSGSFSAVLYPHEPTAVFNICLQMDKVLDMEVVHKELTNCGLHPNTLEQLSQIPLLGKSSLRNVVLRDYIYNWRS
Chain of UniProt P57737 (P57737 whole entry, looked up): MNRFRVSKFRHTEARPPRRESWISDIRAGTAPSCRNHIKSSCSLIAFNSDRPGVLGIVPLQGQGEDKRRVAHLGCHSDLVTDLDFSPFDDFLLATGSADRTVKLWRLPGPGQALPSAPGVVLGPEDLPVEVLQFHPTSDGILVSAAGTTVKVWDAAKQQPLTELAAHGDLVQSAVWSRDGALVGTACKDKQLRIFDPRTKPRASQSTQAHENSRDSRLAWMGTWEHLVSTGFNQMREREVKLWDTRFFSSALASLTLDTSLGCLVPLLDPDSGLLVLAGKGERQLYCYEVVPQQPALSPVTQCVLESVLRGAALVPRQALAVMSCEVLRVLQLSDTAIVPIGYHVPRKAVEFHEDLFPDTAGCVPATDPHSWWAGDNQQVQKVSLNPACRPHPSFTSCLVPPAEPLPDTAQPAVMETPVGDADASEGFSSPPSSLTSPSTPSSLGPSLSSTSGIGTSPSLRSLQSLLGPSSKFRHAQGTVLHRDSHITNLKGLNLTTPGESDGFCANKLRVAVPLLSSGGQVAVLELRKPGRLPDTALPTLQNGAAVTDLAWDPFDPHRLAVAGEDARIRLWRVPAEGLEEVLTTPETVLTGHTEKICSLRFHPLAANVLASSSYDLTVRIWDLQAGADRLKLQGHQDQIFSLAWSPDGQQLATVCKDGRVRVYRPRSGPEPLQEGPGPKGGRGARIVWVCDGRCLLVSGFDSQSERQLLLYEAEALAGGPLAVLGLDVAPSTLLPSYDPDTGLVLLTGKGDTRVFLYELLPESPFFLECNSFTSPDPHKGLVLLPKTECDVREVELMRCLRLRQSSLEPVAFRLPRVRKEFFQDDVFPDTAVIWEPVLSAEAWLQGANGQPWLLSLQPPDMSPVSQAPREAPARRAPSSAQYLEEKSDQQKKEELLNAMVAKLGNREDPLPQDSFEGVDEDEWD
Chain of UniProt P48730 (P48730 whole entry, looked up): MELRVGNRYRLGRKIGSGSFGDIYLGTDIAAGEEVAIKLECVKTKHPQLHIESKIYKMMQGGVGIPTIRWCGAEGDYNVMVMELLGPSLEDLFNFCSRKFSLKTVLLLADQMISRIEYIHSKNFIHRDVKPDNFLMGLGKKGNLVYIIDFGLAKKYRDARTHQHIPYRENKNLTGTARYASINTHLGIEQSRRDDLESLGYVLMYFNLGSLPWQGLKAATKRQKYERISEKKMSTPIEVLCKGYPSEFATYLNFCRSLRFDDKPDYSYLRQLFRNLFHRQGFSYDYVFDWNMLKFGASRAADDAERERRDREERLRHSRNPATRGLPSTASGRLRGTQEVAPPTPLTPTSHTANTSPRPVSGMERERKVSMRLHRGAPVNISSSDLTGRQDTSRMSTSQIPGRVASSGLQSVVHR
Chain of UniProt Q9UJA2 (Q9UJA2 whole entry, looked up): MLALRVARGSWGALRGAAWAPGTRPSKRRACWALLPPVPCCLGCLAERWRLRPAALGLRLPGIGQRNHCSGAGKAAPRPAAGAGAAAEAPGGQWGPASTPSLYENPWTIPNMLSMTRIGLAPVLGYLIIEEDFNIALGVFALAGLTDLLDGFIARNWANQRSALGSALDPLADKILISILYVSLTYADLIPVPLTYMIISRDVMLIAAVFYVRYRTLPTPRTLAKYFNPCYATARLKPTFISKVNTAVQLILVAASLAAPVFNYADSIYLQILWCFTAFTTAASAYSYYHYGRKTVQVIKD
Chain of UniProt P50570 (P50570 whole entry, looked up): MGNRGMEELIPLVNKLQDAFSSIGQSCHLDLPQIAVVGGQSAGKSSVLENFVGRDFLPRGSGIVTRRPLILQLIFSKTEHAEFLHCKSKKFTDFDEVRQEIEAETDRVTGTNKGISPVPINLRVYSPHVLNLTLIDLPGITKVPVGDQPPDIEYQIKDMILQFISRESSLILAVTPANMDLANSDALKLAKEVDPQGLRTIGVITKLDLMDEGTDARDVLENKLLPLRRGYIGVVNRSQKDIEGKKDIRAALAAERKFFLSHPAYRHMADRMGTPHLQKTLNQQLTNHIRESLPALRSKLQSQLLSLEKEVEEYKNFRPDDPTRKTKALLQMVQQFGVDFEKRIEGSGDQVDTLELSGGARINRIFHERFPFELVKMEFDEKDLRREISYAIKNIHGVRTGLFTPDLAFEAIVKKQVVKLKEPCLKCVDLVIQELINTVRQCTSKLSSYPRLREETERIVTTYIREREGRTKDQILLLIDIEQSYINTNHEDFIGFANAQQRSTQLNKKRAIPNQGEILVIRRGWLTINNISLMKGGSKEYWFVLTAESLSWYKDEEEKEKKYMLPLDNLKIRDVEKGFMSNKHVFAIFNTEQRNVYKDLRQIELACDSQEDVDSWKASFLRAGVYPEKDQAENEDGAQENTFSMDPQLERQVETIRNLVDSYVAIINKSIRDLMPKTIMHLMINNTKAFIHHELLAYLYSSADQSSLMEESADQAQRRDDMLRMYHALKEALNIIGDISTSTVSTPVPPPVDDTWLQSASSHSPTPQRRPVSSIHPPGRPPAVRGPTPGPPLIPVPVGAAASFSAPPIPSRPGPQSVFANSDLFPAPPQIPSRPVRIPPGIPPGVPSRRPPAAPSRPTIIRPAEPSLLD
Chain of UniProt P53355 (P53355 whole entry, looked up): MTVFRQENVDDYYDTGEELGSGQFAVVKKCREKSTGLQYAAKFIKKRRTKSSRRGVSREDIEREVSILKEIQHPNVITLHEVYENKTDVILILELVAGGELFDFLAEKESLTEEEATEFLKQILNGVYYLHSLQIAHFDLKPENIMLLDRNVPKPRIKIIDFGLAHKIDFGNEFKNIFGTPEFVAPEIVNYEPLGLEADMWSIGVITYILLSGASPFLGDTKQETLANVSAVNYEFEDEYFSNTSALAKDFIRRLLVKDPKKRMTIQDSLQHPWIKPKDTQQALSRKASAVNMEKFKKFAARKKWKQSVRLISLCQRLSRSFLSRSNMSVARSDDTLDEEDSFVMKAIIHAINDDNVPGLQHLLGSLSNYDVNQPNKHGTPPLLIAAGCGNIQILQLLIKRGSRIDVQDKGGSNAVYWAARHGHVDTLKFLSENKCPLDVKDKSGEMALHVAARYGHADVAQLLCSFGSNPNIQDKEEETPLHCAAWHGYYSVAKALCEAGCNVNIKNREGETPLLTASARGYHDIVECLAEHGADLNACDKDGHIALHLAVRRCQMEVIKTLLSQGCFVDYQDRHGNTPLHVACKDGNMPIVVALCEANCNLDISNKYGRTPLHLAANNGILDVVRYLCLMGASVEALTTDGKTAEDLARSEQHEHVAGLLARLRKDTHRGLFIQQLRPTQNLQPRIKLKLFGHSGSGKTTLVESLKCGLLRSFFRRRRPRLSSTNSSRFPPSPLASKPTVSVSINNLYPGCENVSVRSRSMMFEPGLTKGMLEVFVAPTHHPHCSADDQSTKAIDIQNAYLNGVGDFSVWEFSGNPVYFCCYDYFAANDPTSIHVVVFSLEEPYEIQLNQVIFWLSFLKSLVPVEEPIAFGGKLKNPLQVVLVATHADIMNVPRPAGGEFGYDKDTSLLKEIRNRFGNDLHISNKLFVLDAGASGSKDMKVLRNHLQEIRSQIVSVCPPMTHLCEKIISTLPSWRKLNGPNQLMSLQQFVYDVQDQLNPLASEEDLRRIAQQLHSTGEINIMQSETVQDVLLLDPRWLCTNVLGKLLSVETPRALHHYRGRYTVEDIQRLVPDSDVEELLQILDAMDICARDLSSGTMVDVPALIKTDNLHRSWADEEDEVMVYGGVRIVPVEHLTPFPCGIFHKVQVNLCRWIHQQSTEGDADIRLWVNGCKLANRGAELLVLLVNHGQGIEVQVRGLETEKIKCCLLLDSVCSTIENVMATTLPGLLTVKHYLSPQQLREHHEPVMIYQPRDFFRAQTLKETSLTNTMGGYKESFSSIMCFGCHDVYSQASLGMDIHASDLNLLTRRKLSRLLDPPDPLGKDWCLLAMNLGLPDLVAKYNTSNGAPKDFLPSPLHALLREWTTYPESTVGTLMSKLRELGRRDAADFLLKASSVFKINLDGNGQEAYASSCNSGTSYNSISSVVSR
Chain of UniProt Q6UX07 (Q6UX07 whole entry, looked up): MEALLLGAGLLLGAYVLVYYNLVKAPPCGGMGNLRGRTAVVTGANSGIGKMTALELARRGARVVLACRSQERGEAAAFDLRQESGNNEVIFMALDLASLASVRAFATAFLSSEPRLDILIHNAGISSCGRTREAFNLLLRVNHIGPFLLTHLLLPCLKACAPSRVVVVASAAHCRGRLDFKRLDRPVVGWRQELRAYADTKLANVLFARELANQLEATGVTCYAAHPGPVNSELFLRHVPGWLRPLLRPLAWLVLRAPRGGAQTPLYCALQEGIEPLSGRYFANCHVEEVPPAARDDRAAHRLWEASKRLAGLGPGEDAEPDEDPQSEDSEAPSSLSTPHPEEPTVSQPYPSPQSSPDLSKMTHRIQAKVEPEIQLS

Target | log2 fold change
CHEK2 (UniProt O96017) | -0.002 (inactive)
DLGAP5 isoform 3 (UniProt Q15398) | 0.233 (inactive)
CHMP4A (UniProt H0YIN6) | -0.055 (inactive)
COL12A1 (UniProt Q99715) | -0.224 (inactive)
CSNK1D (UniProt P48730) | -0.151 (inactive)
DDR1 isoform 5 (UniProt Q08345) | -0.099 (inactive)
CORO7 (UniProt P57737) | 0.067 (inactive)
DHRS13 (UniProt Q6UX07) | -0.292 (inactive)
CPLX1 (UniProt O14810) | 0.874 (active)
COL6A3 (UniProt P12111) | -0.099 (inactive)
DAPK1 isoform 3 (UniProt P53355) | 0.017 (inactive)
CNK3/IPCEF1 isoform 2 (UniProt G9CGD6) | 0.075 (inactive)
CLIP1 isoform 2 (UniProt P30622) | -0.025 (inactive)
CINP isoform 3 (UniProt Q9BW66) | -0.168 (inactive)
CYP4V2 (UniProt Q6ZWL3) | -0.022 (inactive)
DNM2 isoform 4 (UniProt P50570) | 0.075 (inactive)
DONSON (UniProt Q9NYP3) | -0.037 (inactive)
CSNK1A1 isoform 3 (UniProt P48729) | -0.061 (inactive)

compound: CC1=C(C=C(C=C1)NC(=O)C2=CC(=CC=C2)C(C)(C)C#N)NC3=CC4=C(C=C3)N=CN(C4=O)C; experiment: as above
In short: as §1

Target | log2 fold change
CSDE1 isoform 3 (UniProt O75534) | -0.009 (inactive)
CHEK2 (UniProt O96017) | -0.041 (inactive)
CHMP4A (UniProt H0YIN6) | 0.33 (inactive)
COL12A1 (UniProt Q99715) | 1.57 (active)
CSNK1D (UniProt P48730) | -0.001 (inactive)
DDR1 isoform 5 (UniProt Q08345) | 0.38 (inactive)
CSAD isoform 3 (UniProt Q9Y600) | -0.027 (inactive)
CLASP2 (UniProt O75122) | -0.098 (inactive)
CORO7 (UniProt P57737) | -0.229 (inactive)
DHRS13 (UniProt Q6UX07) | 0.03 (inactive)
COL6A3 (UniProt P12111) | -0.021 (inactive)
CRLS1 (UniProt Q9UJA2) | 0.066 (inactive)
DAPK1 isoform 3 (UniProt P53355) | -0.151 (inactive)
DHX32 (UniProt Q7L7V1) | -0.023 (inactive)
CLIP1 isoform 2 (UniProt P30622) | 0.053 (inactive)
CINP isoform 3 (UniProt Q9BW66) | 0.039 (inactive)
CYP4V2 (UniProt Q6ZWL3) | 0.02 (inactive)
CLIP1, A0A3B3ITA2 | 0.019 (inactive)
DNM2 isoform 4 (UniProt P50570) | -0.08 (inactive)
DONSON (UniProt Q9NYP3) | 0.062 (inactive)
CSRP2 (UniProt Q16527) | 0.271 (inactive)

compound: CC1=C(C=C(C=C1)NC(=O)C2=CC(=CC=C2)N(C)C)NC(=O)C3=CC=C(C=C3)O; experiment: as above
In short: as §1

Target | log2 fold change
CSDE1 isoform 3 (UniProt O75534) | -0.137 (inactive)
COPS9 (UniProt Q8WXC6) | 0.172 (inactive)
CHEK2 (UniProt O96017) | 0.073 (inactive)
CHMP4A (UniProt H0YIN6) | 0.15 (inactive)
CSNK1D (UniProt P48730) | -0.143 (inactive)
DDR1 isoform 5 (UniProt Q08345) | 0.117 (inactive)
CSAD isoform 3 (UniProt Q9Y600) | -0.033 (inactive)
CLASP2 (UniProt O75122) | 0.001 (inactive)
CORO7 (UniProt P57737) | 0.134 (inactive)
DHRS13 (UniProt Q6UX07) | -0.009 (inactive)
CPLX1 (UniProt O14810) | 0.037 (inactive)
COL6A3 (UniProt P12111) | -0.54 (active)
CRLS1 (UniProt Q9UJA2) | 0.058 (inactive)
DAPK1 isoform 3 (UniProt P53355) | -0.026 (inactive)
DHX32 (UniProt Q7L7V1) | 0.017 (inactive)
CNK3/IPCEF1 isoform 2 (UniProt G9CGD6) | 0 (inactive)
CLIP1 isoform 2 (UniProt P30622) | 0.021 (inactive)
CINP isoform 3 (UniProt Q9BW66) | 0.009 (inactive)
CYP4V2 (UniProt Q6ZWL3) | 0.015 (inactive)
CLIP1, A0A3B3ITA2 | -0.215 (inactive)
DNM2 isoform 4 (UniProt P50570) | 0.047 (inactive)
DONSON (UniProt Q9NYP3) | -0.096 (inactive)
CSNK1A1 isoform 3 (UniProt P48729) | 0.143 (inactive)

compound: CC1=CC=C(C=C1)SC2=C3C=C(SC3=CN=C2)C(=O)N; experiment: as above
In short: as §1

Target | log2 fold change
CSDE1 isoform 3 (UniProt O75534) | 0.031 (inactive)
COPS9 (UniProt Q8WXC6) | -0.184 (inactive)
CSNK1G3 isoform 4 (UniProt Q9Y6M4) | -0.142 (inactive)
CHEK2 (UniProt O96017) | 0.013 (inactive)
CHMP4A (UniProt H0YIN6) | -0.159 (inactive)
COL12A1 (UniProt Q99715) | 0.005 (inactive)
CSNK1D (UniProt P48730) | 0.179 (inactive)
DALRD3 (UniProt Q5D0E6) | 0.037 (inactive)
CLASP2 (UniProt O75122) | -0.028 (inactive)
DHRS13 (UniProt Q6UX07) | 0.111 (inactive)
CPLX1 (UniProt O14810) | 0.119 (inactive)
CSNK2A1, A0A2R8Y4D6 | -0.292 (inactive)
CRLS1 (UniProt Q9UJA2) | 0.048 (inactive)
DAPK1 isoform 3 (UniProt P53355) | -0.094 (inactive)
CLIP1 isoform 2 (UniProt P30622) | -0.088 (inactive)
CINP isoform 3 (UniProt Q9BW66) | -0.005 (inactive)
CYP4V2 (UniProt Q6ZWL3) | 0.015 (inactive)
DNM2 isoform 4 (UniProt P50570) | 0.058 (inactive)
DONSON (UniProt Q9NYP3) | -0.013 (inactive)
